Inconclusive results are not listed. Calls of active or inactive are those of the source. Rule for the calls: active = hit-call score of the fitted dose curve at least 0.9, where 1 is the maximum; inconclusive = response in the unintended direction; inactive = score below 0.9.

Glyceraldehyde-3-phosphate dehydrogenase (Homo sapiens), sequence (P04406 whole entry, looked up): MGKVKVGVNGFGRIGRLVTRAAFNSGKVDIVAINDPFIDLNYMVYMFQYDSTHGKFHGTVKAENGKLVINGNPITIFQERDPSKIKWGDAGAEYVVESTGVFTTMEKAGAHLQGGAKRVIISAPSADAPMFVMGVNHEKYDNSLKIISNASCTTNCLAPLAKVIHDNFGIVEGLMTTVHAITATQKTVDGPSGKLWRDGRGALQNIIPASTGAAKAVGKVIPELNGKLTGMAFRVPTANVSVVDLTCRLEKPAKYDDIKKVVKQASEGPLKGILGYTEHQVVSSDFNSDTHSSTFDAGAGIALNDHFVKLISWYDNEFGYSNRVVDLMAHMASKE

Read-out in this experiment: Glyceraldehyde-3-phosphate dehydrogenase (Homo sapiens) (UniProt P04406)
As to the kind of experiment: CLD_GAPDH_6hr: CellzDirect (CLD) Gene Expression Assay for Baseline Control (Glyceraldehyde 3-phosphate dehydrogenase) at 6 hours (AID 2283681).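 Note: active means increased signal relative to DMSO vehicle.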 On the procedure:
CLD_6hr is a cell-based, multiplexed-readout assay that uses hepatocyte, a human liver primary cell, with measurements taken at 6 hours after chemical dosing in a 96-well plate.CLD_GAPDH_6hr is one of 16 assay component(s) measured or calculated from the CLD_6hr assay. It is designed to make measurements of mRNA induction, a form of inducible reporter, as detected with chemiluminescence signals by Quantitative Nuclease Protection Assay (qNPA) technology.Data from the assay component CLD_GAPDH_6hr was analyzed at the endpoint, CLD_GAPDH_6hr, in the positive analysis fitting direction relative to DMSO as the negative control and baseline of activity. Using a type of inducible reporter, gain-of-signal activity can be used to understand changes in the reporter gene as they relate to the gene GAPDH. Furthermore, this assay endpoint can be referred to as a secondary readout, because this assay has produced multiple assay endpoints where this one serves a background control function. To generalize the intended target to other relatable targets, this assay endpoint is annotated to the background measurement intended target family, where subfamily is baseline control.
Human hepatocyte cultures were treated daily for two consecutive days with fresh dosing solutions containing appropriate concentrations of the 320 ToxCast chemicals (chemical identities were blinded to CellzDirect and other ToxCast collaborators), vehicle control (0.2% DMSO), and positive control inducers as summarized in Table 1. Due to the large number of treatment groups and chemicals examined, the ToxCast chemicals were divided into two groups (spanning two independent cultures of hepatocytes from separate donor preparations (Hu778: ToxCast plates 1 and 2; Hu776: ToxCast plates 3 and 4). Each preparation of human hepatocyte cultures was treated with respective vehicle control, medium only control, set of six positive controls/reference chemicals for the five hepatic receptor pathways, and a subset of eight of the ToxCast chemicals (indoxacarb, pyrithiobac-sodium, norflurazon, cyhalofop-butyl, methomyl, thiram, acetochlor, and propiconazole). These replicate data, coupled with internal replicates designed within the blinded ToxCast chemical library, provided additional data to evaluate interindividual differences between hepatocyte preparations and their potential impact on chemical profiles.Cell morphology and integrity were evaluated using phase-contrast microscopy as an indicator of hepatocyte cell health (Tyson & Green, 1987). Cultures for each treatment group (i.e., media, vehicle [0.2% DMSO], positive control inducers [multiple concentrations], and the ToxCast chemicals [multiple concentrations]) were observed and cell morphology was assessed relative to vehicle control cultures at each harvest time point (0, 6, 24, or 48 h). […] Images were evaluated at the conclusion of the study to assess changes in cell integrity and account for the effects of chemical exposure on uncharacteristic changes in concentration-dependent gene expression profiles. The results from these determinations of apparent cytotoxicity were annotated (yes/no) alongside the corresponding qNPA data for reference.At the conclusion of each treatment period, hepatocyte cultures (96-well) were washed with 1 volume of HBSS, lysed by addition of 25 ul ArrayPlate lysis buffer (HTG, Tucson, AZ), and 70 ul/well of Denaturation Oil, denatured by incubation at 95C for 10 min, and frozen at approximately -70C until analysis by nuclease protection assay (qNPA) (Roberts et al., 2007). For qNPA analysis, cell lysates were thawed at 50C for approximately 30 min, qNPA probes were added, and samples were incubated at 95C for 10 min to begin the detection process by denaturing the target RNA, dissociating the duplexes and secondary structure hybridization. At the conclusion of the hybridization period, S1 nuclease reagent was added to each sample to digest all nonprotected nucleotides at 50C for 60-90 min. […]
In the case of `COC(=O)c1ccccc1S(=O)(=O)NC(=O)Nc1nc(OC(F)F)cc(OC(F)F)n1`, the compound was called inactive.
The same measure for `CCOC(=O)COc1cc(-n2ncc(C(F)(F)F)c(C)c2=O)c(F)cc1Cl`: “inactive”.
The same measure for `CC(C)(c1ccc(O)cc1)c1ccc(O)cc1`: “inactive”.
The value for `S=C([S-])NCCNC(=S)[S-].[Mn+2]` was “inactive”; that for `O=C(O)C1(C(=O)Nc2ccc(Cl)cc2Cl)CC1` was “inactive”; that for `CCCCCOC(=O)COc1cc(N2C(=O)C3=C(CCCC3)C2=O)c(F)cc1Cl` was “inactive”.
In the case of `CCCCC(CC)COC(=O)c1ccccc1C(=O)O` (centres undefined), the compound was classed as inactive.
The same measure for `Cc1nn(C)c(Oc2ccccc2)c1C=NOCc1ccc(C(=O)OC(C)(C)C)cc1`: “inactive”; for `COC(=O)c1ccc(CNS(C)(=O)=O)cc1S(=O)(=O)NC(=O)Nc1nc(OC)cc(OC)n1`: “inactive”; for `CCSC(=O)N(CC(C)C)CC(C)C`: “inactive”.
The same measure for `CCCN(CCC)c1c([N+](=O)[O-])cc(C(F)(F)F)c(N)c1[N+](=O)[O-]`: “inactive”; for `C#CCOC(=O)[C@@H](C)Oc1ccc(Oc2ncc(Cl)cc2F)cc1`: “inactive”.
For the compound `c1ccc2[nH]c(-c3cscn3)nc2c1`, the compound was classed as inactive.
The same measure for `CCCCOC(=O)C(C)Oc1ccc(Oc2ccc(C(F)(F)F)cn2)cc1` (centres undefined): “inactive”; for `CCNc1nc(N)nc(Cl)n1`: “inactive”.
The value for `COCCO` was “inactive”.
In the case of `CCOC(=O)C(C)Oc1ccc(Oc2nc3ccc(Cl)cc3o2)cc1` (centres undefined), the compound was classed as inactive.
The value for `C=CCOC(Cn1ccnc1)c1ccc(Cl)cc1Cl` (centres undefined) was “inactive”.
As to `CCOC(=O)[C@H](C)Oc1ccc(Oc2nc3ccc(Cl)cc3o2)cc1`, the result was inactive.
The same measure for `CCCOC(=O)NCCCN(C)C`: “inactive”; for `COc1c(Cl)ccc(Cl)c1C(=O)O`: “inactive”; for `CCCOC(=O)c1ccc(C(=O)OCCC)nc1`: “inactive”.
Turning to `CCC(C)OC(=O)N1CCCCC1CCO` (centres undefined), the compound was classed as inactive.
The same measure for `CC(C)(C)[C@@H](O)[C@@H](Cc1ccc(Cl)cc1)n1cncn1`: “inactive”; for `COC(=O)c1ccccc1C(=O)O`: “inactive”; for `COC(=O)c1ccc(I)cc1S(=O)(=O)NC(=O)Nc1nc(C)nc(OC)n1`: “inactive”.
The same measure for `COc1nc(C)nc(NC(=O)NS(=O)(=O)c2ccccc2OCCCl)n1`: “inactive”; for `OB(O)O`: “inactive”; for `CC1(C)C(C=C(Cl)Cl)C1C(=O)OCc1cccc(Oc2ccccc2)c1` (centres undefined): “inactive”.
The same measure for `COC(=O)CSc1cc(N=c2sc(=O)n3n2CCCC3)c(F)cc1Cl`: “inactive”; for `COC(=O)c1c(Cl)nn(C)c1S(=O)(=O)NC(=O)Nc1nc(OC)cc(OC)n1`: “inactive”.
`CCCCCCC(C)OC(=O)COc1nc(F)c(Cl)c(N)c1Cl` (centres undefined): the result was inactive.
The same measure for `CCC(O)=C1C(=O)CC(C(=O)O)CC1=O` (centres undefined): “inactive”; for `CCCN(CCC)C(=O)SCC`: “inactive”.

The record behind these values is PubChem BioAssay (EPA / NIEHS).
